TTR transcr act – TTR transcription activators in neuroblastoma reporter cells, primary screen, cell-based, luminescence, SH-SY5Y, TTR promoter Gaussia luciferase | activation, % at 16.7 µM | hit rate 1.3% among 92,000 | 100% = recombinant luciferase protein wells;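 active = activation above the mean of all tested compounds plus 3 SD, cut at about 9.5% in these data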;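 note: cells exposed to compounds for one day before reading; 0% = median of all test compound wells on the plate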
TTR inh HuH7 – TTR promoter reporter inhibitors in hepatoma cells, counter-screen for TTR transcription activator project, cell-based, luminescence, HuH7 hepatoma. shares compounds with TTR transcr act. HuH7 TTR promoter-Gaussia luciferase reporter. inhibition, % at 16.7 µM. hit rate 4% among 1,100. AID 1117279, 2014;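 active = average inhibition above the solvent-only control wells' mean plus 3 SD, cut at about 15% in these data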;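 note: 0% = cells with DMSO only and 100% = cells with inhibitor control FD; inhibitors lower well luminescence so higher value means more inhibition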
TTR act confirm – TTR transcription activators, retest, confirmation, cell-based, luminescence, SH-SY5Y, triplicate; shares compounds with TTR transcr act; SHSY5Y TTR promoter Gaussia luciferase; 100% = purified Lucia enzyme wells, no cells; 1,100 tested, under 10 active; AID 1117280, 2014; activation, % at 16.7 µM;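 active = mean activation above a set limit taken from the earlier primary screen, cut at about 11% in these data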;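 note: 0% = DMSO-treated cells and 100% = recombinant Lucia luciferase without cells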
* hit, by the source's call. The entries come from a sample that favours hits as a whole.

SMILES	TTR transcr act	others
CCCCCC(=O)NC1CCCCN(Cc2ccc(C)cc2)C1=O (centres undefined)	-1.2
CCN(CC)C(=O)C1=C(C)N(Cc2ccc(OC)cc2)C(=O)C(CC(=O)NCc2cccc3ccccc23)C1 (centres undefined)	2.5
COC(=O)[C@]1(C)CN(C(=O)OC(C)(C)C)C2=C1C(=O)C[C@@](C)(C(=O)OC(C)(C)C)C2	-1.7
CC1(C)CC(=O)C(C=NCCN2CCN(C(=S)NC3CCCCC3)CC2)=C(O)C1	2.0
COC(=O)[C@]12C[C@H](CC(=O)NCC3CCCCC3)C(=O)N(Cc3cccc4ccccc34)C1=C[C@H](COCc1ccccc1)O[C@@H]2C	1.6
Cn1c(CSc2nc3ccccc3s2)n[nH]c1=S	-1.6
CC1=C(C(=O)N(C(C)C)C(C)C)CC(CC(=O)NCc2cccs2)C(=O)N1Cc1ccc(F)cc1 (centres undefined)	0.9
CCn1cnc2c1c(=O)n(CC(=O)Nc1ccc3c(c1)OC(F)(F)O3)c(=O)n2Cc1ccccc1	-0.5
O=C(Cn1c(=O)c2cccn2c2cccnc21)NCCCN1CCN(c2ccc(Cl)cc2)CC1	-0.6
CC(C)(C)NC(=O)C(c1cccnc1)N(C(=O)c1cnc[nH]1)c1ccc(C(C)(C)C)cc1 (centres undefined)	-2.9
O=C(O)c1ccc(CSc2nnc(Cc3ccccc3)o2)cc1	12.5*	TTR inh HuH7=42.3*;TTR act confirm=-2.3
O=C(NC(=O)c1ccccc1Cl)Nc1ccc(-c2cnco2)cc1	-0.3
COc1cc(C(=S)N2CCCC2)ccc1O	1.1
Cc1c(N(C)C(=O)c2ccc3c(c2)OCO3)c(=O)n(-c2ccccc2)n1C	-2.0
O=C1CCC[C@H]2C[C@H](NCc3cccs3)CC[C@]23CCCN13	0.5
COc1ccc(C(=O)N2CCCc3ccccc32)cc1	5.6
NCCNc1ccc2nnnn2n1	19.1*	TTR inh HuH7=-7.7;TTR act confirm=2.9
CCCCCCC(=O)NC1CCCCN(Cc2ccc(C)cc2)C1=O (centres undefined)	-0.6
CC1O[C@@H](O[C@H](C)CC[C@@H](C)O[C@H]2OC(C)[C@@H](O)C[C@H]2O)C(O)C[C@H]1O (some centres undefined)	14.3*	TTR inh HuH7=-15.2;TTR act confirm=2.1
CC(C)c1ccc(C(=O)Nc2cc(Cl)ccc2C(=O)O)cc1	0.6
COc1ccc(C)cc1NC(=O)COC(=O)C1CCN(C(=O)c2ccc(Cl)cc2)CC1	14.7*	TTR inh HuH7=-10.9;TTR act confirm=1.1
COc1ccc(N(C(=O)c2ccco2)C(C(=O)NC2CCCCC2)c2ccccc2)cc1 (centres undefined)	-1.1
O=C(Nc1ccon1)C12CC3CC(C1)CC(n1cnc([N+](=O)[O-])n1)(C3)C2	-0.3
CCOc1ccccc1CNCCNCC(C)O (centres undefined)	1.6
CC(C)c1cc(-c2n[nH]c(=S)n2Cc2ccccc2)cs1	11.1*	TTR inh HuH7=-2.4;TTR act confirm=-0.6
SMILES	TTR transcr act	others
CCOC(=O)COc1coc(CN2CCN(c3ccc(F)cc3)CC2)cc1=O	-1.2
COc1ccc(S(=O)(=O)N2Cc3ccccc3CC2C(=O)Nc2ccc(O)cc2)cc1OC (centres undefined)	1.5
Cc1ccc2nc(NC(=O)c3ccc4c(c3)OCO4)sc2c1	-1.2
COc1ccc(NC(=O)c2cc(C)cc(C)c2)cc1[N+](=O)[O-]	18.6*	TTR inh HuH7=-8.1;TTR act confirm=0.7
COc1cc(NC(=O)c2cnn3c(C)cc(C)nc23)cc(OC)c1OC	1.0
COc1ccccc1C(=O)C1CCCN(C(=O)c2ccc3c(c2)OCCO3)C1 (centres undefined)	0.6
COc1ccc2c(c1)C1CC(C)(NC(=O)C1S(=O)(=O)c1ccc(F)cc1)O2 (centres undefined)	-1.4
C#CCN1C(=O)[C@]2(NCCc3c2[nH]c2ccc(OC)cc32)c2ccccc21	0.6
COC(=O)[C@]12C[C@H](CC(=O)NCC3CCCCC3)C(=O)N(Cc3ccc(Cl)cc3Cl)C1=C[C@H](C1CCCC1)O[C@@H]2C	0.4
CCCCC(=O)N[C@H]1CC[C@@]23CCCN2C(=O)CCC[C@H]3[C@H]1C	-0.7
COc1ccc(Cn2cc(COC(=O)NCC(C)C)nn2)cc1	-1.4
O=C1/C(=C/c2ccncc2)CCC/C1=C\c1ccncc1	-6.0
CC(=O)NC(C)c1cc(Cl)c2cccnc2c1O (centres undefined)	-5.6
CCc1ccc(Nc2nc(C)cc(C)c2C(N)=O)cc1	0.9
COc1ccc(CCNC(=O)c2cnn(-c3ccccc3)c2N)cc1OC	0.5
COc1cc(/C=C(\C#N)C(=O)Nc2ccccn2)ccc1O	1.3
O=C(O)C1CCCCC1C(=O)Nc1ccc(F)c(F)c1 (centres undefined)	11.9*	TTR inh HuH7=-6.9;TTR act confirm=0.1
Cc1ccc(NC(=O)CSC2=NN3CCCC(=O)N=C3S2)c(C)c1	-0.4
COc1ccc(CN2C(=O)[C@@](O)(c3cccn3C)c3cc(Br)ccc32)cc1	-1.9
O=C(Nc1c(C(=O)N2CCCCC2)cnn1-c1ccccc1)c1ccccc1	5.5
Cc1cccc(C)c1NC(=O)CNC(=O)C1CCCN(C(=O)c2ccc(Cl)cc2)C1 (centres undefined)	26.2*	TTR inh HuH7=-6.6;TTR act confirm=-0.9
O=C(CC1S/C(=N/N=C2CCCCCC2)NC1=O)Nc1ccc(Br)cc1F (centres undefined)	1.1
CC(Oc1ccccc1)C(=O)Nc1nnc(S(=O)(=O)Nc2ccccc2)s1 (centres undefined)	2.0
CCCCCC(=O)NC1CCCCN(Cc2ccc(Cl)cc2)C1=O (centres undefined)	0.3
CC(C)C[C@H](NC(C)(C)C(=O)NC1CCCCC1)C(=O)NCC(c1ccccc1)c1ccccc1	-1.2
SMILES	TTR transcr act	others
CCC[C@H]1[C@@H](NS(=O)(=O)c2ccccc2[N+](=O)[O-])CC[C@@]23CCCN2C(=O)CCC[C@@H]13	-0.9
S=C(NC1CCCC1)N1CCN(c2ccccn2)CC1	4.5
CCCC(=O)OCC(=O)Nc1ccccc1C#N	2.2
CNc1nc(N)c([N+](=O)[O-])c(Nc2cccc(Br)c2)n1	0.6
CC1(c2cccc(Br)c2)NC(=O)N(CC(=O)Nc2ccc(N3CCCCC3)cc2)C1=O (centres undefined)	-0.2
Cc1ccc(SCc2nc(N)nc(Nc3ccccc3C)n2)c(C)c1	32.1*	TTR inh HuH7=-23.2;TTR act confirm=0.4
COCCN1C(=O)CCC1(C)C(=O)NC(C)(C)C (centres undefined)	0.1
C[C@@H]1CN([C@H](C)CO)C(=O)c2cc(Br)cnc2O[C@H]1CN(C)Cc1ccccc1F	2.1
Cc1[nH]c2ccccc2c1C(=O)CN1CCCC1	-0.1
COc1ccc(C(=O)NC2CCCc3c2cnn3-c2cc(F)cc(F)c2)c(OC)c1OC (centres undefined)	12.6*	TTR inh HuH7=29.0*;TTR act confirm=-0.8
CCOC(=O)c1c(NC(=S)NNS(=O)(=O)c2ccc(Br)cc2)sc2c1CCCCC2	4.2
CCOC(=O)c1ccc(NC(=O)CSc2nc(SC)ns2)cc1	-3.4
C/C=C/C(=O)OCC(=O)Nc1ccc(OC)c(Cl)c1	11.8*	TTR inh HuH7=-10.4;TTR act confirm=0.7
CN1C2=N[C@@H](c3ccc4ccccc4c3)CC(=O)N2/C(=C\c2ccccc2)[C@H]1c1ccccc1	-1.4
CCc1cccc(NC(=O)CN2C(=O)NC3(CCCCCCC3)C2=O)c1	3.2
COc1cccc(/C=N/NC(=O)c2nnn(-c3nonc3N)c2CN(C)C2CCCCC2)c1	0.0
Cc1ccc(S(=O)(=O)N2[C@@H](c3ccccc3F)C(C(=O)O)=CC[C@H]2c2cccs2)cc1	12.6*	TTR inh HuH7=-0.5;TTR act confirm=1.5
CC1(C)O[C@H]2CC(=O)OC[C@]23[C@H]2CC[C@@]4(C)[C@H](c5ccoc5)OC(=O)[C@H]5O[C@]54[C@]2(C)[C@@H](O)C[C@@H]13	-2.0
O=C(CNC(=O)c1ccccc1)NCC(=O)OCC(=O)c1ccccc1Cl	1.6
